Reference: the supplement of paper PMC9334596
Several values for one entry are separate records, joined by “and”; a condition that tells them apart may be missing. Equal entries are not always repeated. Over roughly 5,300 compounds, “PER2::LUC luminescence relative to vehicle control” has its median near 0.96; the highest 2% begin near 1.3. The full list was thinned out, with the highest values kept by preference.

System: mPer2Luc MEF
Assay: PER2::LUC luminescence relative to vehicle control (fold of vehicle); higher = higher PER2::LUC reporter signal
Conditions: 10 µM
Outline: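 The value is PER2::LUC luminescence expressed as fold of vehicle control. Mouse embryonic fibroblasts carrying the mPer2Luc reporter were seeded at ~3000 cells per well in 384-well plates and grown in DMEM with 10% FBS at 37 °C and 5% CO2. Compounds from commercial libraries were added at 10 μM 48 h after seeding, and luminescence was read with the ONE-Glo luciferase assay system 24 h and 30 h after treatment, followed by an alamarBlue viability assay.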

| Structure (SMILES) | PER2::LUC luminescence (time after treatment 24 h) | PER2::LUC luminescence (time after treatment 30 h) |
| --- | --- | --- |
| O=Nc1c(-c2c(O)[nH]c3cc(Br)ccc23)[nH]c2ccccc12 | 0.663 | 0.788 |
| O=C(O)c1cc(=O)c2c(Cl)cc(Cl)cc2[nH]1 | 1.04 | 1 |
| COc1ccc(-c2cc(=O)c3c(OC(C)=O)cc(OC(C)=O)cc3o2)cc1 | 1.25 | 1.3 |
| C#CCN(C)CCCOc1ccc(Cl)cc1Cl | 1.23 | 1.37 |
| C[N+](C)(C)C[C@H](O)CC(=O)O | 0.959 | 0.919 |
| CN(c1nccc(=O)[nH]1)C1CCN(c2nc3ccccc3n2Cc2ccc(F)cc2)CC1 | 1.07 | 1.45 |
| COc1ccc2[nH]cc(CCNC(=O)C3CC3)c2c1 | 0.901 | 0.938 |
| CCCCN(CCCC)CCCOC(=O)c1ccc(N)cc1 | 0.966 | 0.832 |
| COc1ccc(-c2coc3cc(O)cc(O)c3c2=O)cc1 | 1.83 | 1.97 |
| O=c1oc2ccc(O)cc2c2c1NCCC2 | 0.764 | 1.05 |
| Cc1c2c(c(O)c3c(O)cccc13)C(=O)O[C@@H]2[C@@H]1[C@H](O)C(=O)C(C(N)=O)=C(O)[C@H]1N(C)C [Alpha-APO-OXYTETRACYCLINE] | 0.979 | 0.958 |
| NCCCC[C@H](NC(=O)[C@@H]1CCCN1C(=O)[C@@H]1CSSC[C@H](N)C(=O)N[C@@H](Cc2ccccc2)C(=O)N[C@@H](Cc2ccccc2)C(=O)N[C@@H](CCC(N)=O)C(=O)N[C@@H](CC(N)=O)C(=O)N1)C(=O)NCC(N)=O | 1.08 | 1.13 |
| C[C@H]1CC[C@@H](C(C)(C)O)CC2=C1CC[C@@H]2C | 1.46 | 1.05 |
| O=c1[nH]c2ccccc2c2ccccc12 | 1.19 | 0.972 |
| Cc1nnc(-c2sc(NC(=O)[C@H](C(C)C)n3c(=O)[nH]c4ccccc4c3=O)nc2C)o1 | 1.04 | 0.956 |
| CC(C(=O)O)c1ccc(CC2CCCC2=O)cc1 (configuration not stated) | 0.779 and 1.02 | 1.36 and 1.08 |
| CC(C)c1cc(-c2n[nH]c(=O)n2-c2ccc3c(ccn3C)c2)c(O)cc1O | 0.062 | 0.052 |
| CC(C)[C@H](CO)Nc1nc(Sc2cccc(N)c2)c2ncn(C(C)C)c2n1 | 0.582 | 0.686 |
| CCC1=C[C@H]2CN(C1)Cc1c([nH]c3ccccc13)[C@@](C(=O)OC)(c1cc3c(cc1OC)N(C)[C@H]1[C@@](O)(C(=O)OC)[C@H](OC(C)=O)[C@]4(CC)C=CCN5CC[C@]31[C@@H]54)C2 | 0.279 | 0.324 |
| FC(F)(F)c1ccc(CNc2ccc(Cc3c[nH]c4ncc(Cl)cc34)cn2)cc1 | 0.83 | 0.83 |
| COc1ccc(-c2coc3cc(O)ccc3c2=O)cc1S(=O)(=O)O | 1 | 0.898 |
| CC(C)=CCC/C(C)=C/CC/C(C)=C/CC/C(C)=C/C(=O)O | 1.07 | 0.976 |
| CC(=O)Nc1ccccc1 | 0.881 | 1.21 |
| CC(Nc1ccc(-c2nn[nH]n2)cc1)C(=O)O (racemic) | 0.971 | 0.96 |

| Structure (SMILES) | PER2::LUC luminescence (time after treatment 24 h) | PER2::LUC luminescence (time after treatment 30 h) |
| --- | --- | --- |
| COc1cc(-c2coc3cc(OC)c(OC)c(OC)c3c2=O)cc(OC)c1OC | 0.972 | 0.969 |
| CC(C)Oc1ccc2c(=O)c(-c3ccccc3)coc2c1 | 1.9 | 1.92 |
| CCCCNc1ccc(C(=O)OCCN(C)C)cc1 | 1.04 | 0.965 |
| NC(=NC12CC3CC(CC(C3)C1)C2)Nc1ccc(I)cc1 | 1.06 | 0.918 |
| C=CCn1c(=O)c2c(nc(-c3ccccc3)n2C)n(C)c1=O | 0.98 | 0.951 |
| C[C@H](NCc1ccc(OCc2cccc(F)c2)cc1)C(N)=O | 1.22 and 1.67 | 1.5 and 1.51 |
| O=C(O)c1ccc2c(c1)nc(Nc1cccc(Cl)c1)c1ccncc12 | 0.795 | 1.39 |
| COc1ccc2c(C)cc(=O)oc2c1 | 0.984 | 1.02 |
| OC1c2ccccc2N=C2CCCN21 (configuration not stated) | 0.854 | 0.868 |
| C[Si](C)(C)CCOCn1ccc2c(-c3cn[nH]c3)ncnc21 | 1.11 | 1.03 |
| CNC(=O)[C@H]1O[C@@H](n2cnc3c(N)ncnc32)[C@H](O)[C@@H]1O | 1.11 | 1.03 |
| CNC(=O)c1cc(Oc2ccc(NC(=O)Nc3ccc(Cl)c(C(F)(F)F)c3)cc2)ccn1 | 0.556 and 0.486 | 0.816 and 0.513 |
| O=[N+]([O-])c1cc(C(F)(F)F)cc([N+](=O)[O-])c1NNC(=S)Nc1ccc(F)cc1 | 0.67 | 0.671 |
| O=C(CCc1ccccc1)N1CCC(O)(Cn2cnc3cc(Cl)ccc3c2=O)CC1 | 0.949 | 0.916 |
| c1nc(CC2CCNCC2)c[nH]1 | 0.32 | 0.4 |
| Nc1nc2ccc(OC(F)(F)F)cc2s1 | 1.26 and 0.999 | 1.5 and 1.06 |
| Clc1cccc(COc2cncc(N3CCNCC3)n2)c1 | 0.246 | 0.301 |
| COc1ccc2c(c1)C[C@H](C(=O)Nc1ccc(-c3cn[nH]c3)cc1OCCN(C)C)CO2 | 0.472 | 0.452 |
| CCN1CCN(Cc2ccc(NC(=O)Nc3ccc(Oc4cc(NC)ncn4)cc3)cc2C(F)(F)F)CC1 | 0.107 | 0.14 |
| CC(=O)O[C@H](CC(=O)O)C[N+](C)(C)C | 1.03 | 0.967 |
| NC(=O)c1cccc(N)c1 | 1.1 | 1.01 |
| CC/C(=C(\c1ccccc1)c1ccc(OCCN(C)C)cc1)c1ccccc1 | 0.718 and 0.679 | 0.784 and 0.742 |
| COc1cc(-c2nc3ccccc3s2)ccc1O | 1.37 | 1.5 |
| O=C(O)[C@H]1O[C@@H](Oc2cc3oc(-c4ccccc4)cc(=O)c3c(O)c2O)[C@H](O)[C@@H](O)[C@@H]1O | 1.22 | 1.34 |

| Structure (SMILES) | PER2::LUC luminescence (time after treatment 24 h) | PER2::LUC luminescence (time after treatment 30 h) |
| --- | --- | --- |
| COc1ccc(-c2cc(=O)c3c(O)c(OC)c(OC)c(OC)c3o2)cc1 | 1.03 | 1.16 |
| O=C(O)c1cccc(CN2C(=O)/C(=C(\c3ccccc3)c3ccc(Cl)cc3)c3ccccc32)c1 | 1.09 | 1.03 |
| CC1(C)O[C@@H]2C[C@H]3[C@@H]4C[C@H](F)C5=CC(=O)C=C[C@]5(C)[C@@]4(F)[C@@H](O)C[C@]3(C)[C@]2(C(=O)CO)O1 | 0.902 | 1.15 |
| C=CCCCCCCCCCCCC(O)CC(O)COC(C)=O (configuration not stated) | 0.894 | 0.95 |
| C/C=C\c1ccc(OC)cc1 | 1 | 1.03 |
| C[C@H](CCC(=O)NCC(=O)NCCS(=O)(=O)O)[C@H]1CC[C@H]2[C@@H]3[C@H](O)C[C@@H]4C[C@H](O)CC[C@]4(C)[C@H]3C[C@H](O)[C@]12C | 0.886 | 0.904 |
| O=C(O)/C=C/c1ccc(O)c(O)c1/C(=C\c1ccc(O)c(O)c1)C(=O)O | 1.15 | 1.02 |
| OC[C@H]1O[C@@H](O[C@H]2[C@H](O)[C@@H](O)[C@@H](O)O[C@@H]2CO)[C@H](O)[C@@H](O)[C@@H]1O | 0.982 | 0.927 |
| CCOc1ccc(C(=O)c2ccc(O)c(O)c2O)cc1 | 0.963 | 1.08 |
| CCOC(=O)c1cn(-c2c(F)c(F)c(C#N)c(F)c2F)c2c(F)c(F)c(F)cc2c1=O | 1.08 | 1.19 |
| O=C1Cc2c([nH]c3ccc(Br)cc23)-c2ccccc2N1 | 1.15 | 1.88 |
| COc1cccc(CNC(=O)Nc2nc(-c3ccncc3)cs2)c1 | 0.558 | 0.601 |
| CCC(=O)OCC(=O)[C@@]1(OC(=O)CC)[C@@H](C)C[C@H]2[C@@H]3CCC4=CC(=O)C=C[C@]4(C)[C@@]3(F)[C@@H](O)C[C@@]21C | 0.454 and 0.475 | 1.01 and 0.98 |
| CO[C@H]1C[C@H](O[C@@H]2/C(C)=C/C[C@@H]3C[C@@H](C[C@]4(CC[C@H](C)[C@H](C5CCCCC5)O4)O3)OC(=O)[C@H]3C=C(C)/C(=N\O)[C@H]4OCC(=C/C=C/[C@@H]2C)[C@@]34O)O[C@@H](C)[C@@H]1O | 0.989 | 0.929 |
| CC1=C(/C=C/C(C)=C/C=C/C(C)=C/CO)C(C)(C)CCC1 | 1.35 and 1.26 and 1.07 | 1.26 and 1.06 and 1.11 |
| COc1cc(O)c(C(=O)/C=C/c2ccccc2)c(OC)c1 | 0.907 | 0.937 |
| CC(C)=CCC[C@@H](C)[C@H]1CC[C@@]2(C)C3=C(CC[C@]12C)[C@@]1(C)CC[C@H](O)C(C)(C)[C@@H]1CC3 | 1.06 | 0.995 |
| O=C(/C=C/c1ccccc1)c1ccc(O)cc1O | 1.21 | 1.43 |
| OC[C@H]1O[C@@H](n2cnc3c(NC4CCCC4)ncnc32)[C@H](O)[C@@H]1O | 0.965 | 0.991 |
| C#CCN(Cc1cc2c(=O)[nH]c(C)nc2cc1Br)c1ccc(C(=O)NCc2cccnc2)cc1 | 0.902 | 0.731 |
| COc1cc(O)c(C(=O)/C=C/c2ccc(O)c(OC)c2)c(OC)c1 | 0.871 | 0.855 |
| COc1cc(-c2coc3cc(O)c(OC)c(O)c3c2=O)cc(O)c1OC | 1.37 | 1.39 |
| COc1cc2ccc(=O)oc2cc1O | 1.02 | 1.04 |
| CC1(O)CCC(C(C)(C)O)CC1 (configuration not stated) | 0.901 and 0.99 | 0.986 and 0.688 |

| Structure (SMILES) | PER2::LUC luminescence (time after treatment 24 h) | PER2::LUC luminescence (time after treatment 30 h) |
| --- | --- | --- |
| Cc1nc(C(=O)N2CCC[C@H]2Cc2nnc(-c3ccccc3)o2)c(-c2ccccc2F)s1 | 1.06 | 0.881 |
| COc1ccc(C(OCCN2CCC[C@H](C(=O)O)C2)(c2ccc(OC)cc2)c2ccc(OC)cc2)cc1 | 0.855 | 1.04 |
| O=C1NC(=O)/C(=C/c2cccc(C(F)(F)F)c2)S1 | 1.02 | 1.06 |
| COc1cccc(-c2cc(=O)c3cc(OC)ccc3o2)c1 | 1.22 | 1.49 |
| NS(=O)(=O)C#Cc1ccccc1 | 1.18 | 0.903 |
| CCc1c(C(=O)NNC(=O)C(O)c2cc(F)cc(F)c2)ccc(O)c1C (configuration not stated) | 0.99 | 0.823 |
| O=C1/C(=C/c2cc(Br)c(O)c(Br)c2)COC/C1=C\c1cc(Br)c(O)c(Br)c1 | 0.259 | 0.258 |
| OCC1OC(n2cnc3c(NC4CCCC4)nc(Cl)nc32)C(O)C1O (configuration not stated) | 0.932 | 0.97 |
| COc1ccc(-c2oc3ccccc3c(=O)c2OC)cc1 | 0.987 | 1.2 |
| N#Cc1ccc(C(c2ccc(C#N)cc2)n2cncn2)cc1 | 0.794 | 1.11 |
| Clc1ccc(Cn2c(CN3CCCC3)nc3ccccc32)cc1 | 1.06 and 0.848 | 0.924 and 0.834 |
| CC(C(=O)O[C@]12CCC[C@H](CC1)N2C)c1ccc(Br)cc1 (some centres not stated) | 0.821 | 0.934 |
| CC(=O)O[C@H]1CC[C@]2(C)C3CC[C@@]4(C)[C@H](C5CC(C6OC6(C)C)OC5O)CC[C@]4(C)C3=CC[C@H]2C1(C)C (some centres not stated) | 1.14 | 1.08 |
| C=CC(C)(C)c1cc(/C=C\C(=O)c2ccc(O)cc2)c(OC)cc1O | 0.553 | 0.862 |
| CC(=O)N[C@H]1[C@H]([C@H](O)[C@H](O)CO)O[C@@](Oc2c[nH]c3ccc(Br)c(Cl)c23)(C(=O)O)C[C@@H]1O | 1 | 0.967 |
| O=c1c(-c2ccc(O)cc2)coc2cc(O)cc(O)c12 | 1.07 | 1.06 |
| CC(C)CCC[C@@H](C)[C@H]1CC[C@H]2[C@@H]3CC=C4C[C@@H](O)CC[C@]4(C)[C@H]3CC[C@]12C | 0.926 | 0.923 |
| CC1=C(/C=C/C(C)=C/C=C/C(C)=C\C(=O)O)C(C)(C)CCC1 | 1.75 and 1.62 and 1.8 | 1.89 and 1.79 and 1.52 |
| COc1cccc(NC(=O)/C=C/c2ccc(Cl)cc2)c1 | 1.39 | 1 |
| COC(=O)C1=C(C)NC(C)=C(C(=O)OCCN(C)Cc2ccccc2)C1c1cccc([N+](=O)[O-])c1 (configuration not stated) | 1.07 | 0.867 |
| C[C@@]1(F)[C@H](O)[C@@H](CO)O[C@H]1n1ccc(=O)[nH]c1=O | 0.965 | 0.937 |
| COc1ccc([C@@H](C)C(=O)c2ccc(O)cc2O)cc1 | 1.1 | 1.08 |
| NC(=O)c1ncn(C2OC(COP(=O)(O)O)C(O)C2O)c1N (configuration not stated) | 1.36 | 1.3 |
| O=C(c1ccc(CN2CCOCC2)cc1)N1CCN(C2CC2)CC1 | 1.07 | 0.963 |
